Results from ChEMBL document CHEMBL3988442, “University of Dundee, Small-Polar-MMV Screening Library” (2021).
Out of some 48,000 compounds screened, about 13,000 (27%) showed an effect of 50% or more. Some of the results follow.

Each compound was assayed on Wolbachia pipientis (assay: Anti-Wolbachia Cell-Based Screen). Conditions: 5 µM.
Format: functional
Set-up: scale not given: in the data most compounds retested in dose-response had high values
For Cn1nc(CN2CCCC2)c2c1CN(CC1CC1)CC2.O=C(O)C(F)(F)F.O=C(O)C(F)(F)F, the “Percent Effect” value was 104.5%.
Cn1nc(C#N)c2c1CN(C(=O)c1ccsc1)CCC2 was tested, and the “Percent Effect” value was -3.731%.
With CCN1CCC(CC(=O)N2CCc3sc(C(=O)N(C)C)cc3C2)CC1 the “Percent Effect” value was -40.78%.
In the case of CCC(=O)N1CCCCC1c1nc(N(C)C)ncc1-c1cc(C)no1 (centres undefined), the “Percent Effect” value is reported as 127.9%.
With CN(C)C(=O)C1CCN(C2CCN(CC3CCC3)CC2)CC1.O=C(O)C(F)(F)F.O=C(O)C(F)(F)F the “Percent Effect” value was 115.1%.
With Cc1noc(C)c1CN1CC[C@H]2OCC[C@@H](C(=O)NCC3CC3)[C@@H]2C1.O=C(O)C(F)(F)F the “Percent Effect” value was -16.42%.
In the case of O=C(O)C(F)(F)F.O=C([C@@H]1C[C@@H]2CCN(C3CCOCC3)C[C@H]2O1)N1CCOCC1, the “Percent Effect” value is reported as 89.37%.
With CC1CCC(NS(=O)(=O)CC(=O)NC2(C(N)=O)CCCC2)CC1 (centres undefined) the “Percent Effect” value was 92.28%.
N#Cc1cc2c(=O)n(CC(O)Cc3ccccc3)ccc2[nH]c1=O (centres undefined) was tested, and the “Percent Effect” value was -6.856%.
With Cn1[nH]c(C2CC2)c(-c2ccc3c(c2)OCO3)c1=N the “Percent Effect” value was -0.9629%.
In the case of COC(=O)c1oc(CNC(C)(C)c2ccc3c(c2)OCO3)cc1C, the “Percent Effect” value is reported as -12.91%.
For CCOCCn1nnc(C2(NC(=O)c3ccccc3)CCCC2)n1, the “Percent Effect” value was -1.903%.
COc1cccc2c1ccn2CC(=O)Nc1nc[nH]n1 was tested, and the “Percent Effect” value was 91.25%.
With COc1ccc(CN2CCN(CC3CC3)[C@@H]3CS(=O)(=O)C[C@@H]32)cc1O the “Percent Effect” value was 13.23%.
With CCc1nc2n(n1)CC(NCCc1cccs1)CC2 (centres undefined) the “Percent Effect” value was -19.61%.
O=C(NCC(F)(F)C(F)F)c1ccncc1 was tested, and the “Percent Effect” value was -18.96%.
For CCOc1ncnc2c1CCN(Cc1csc(C)n1)CC2.O=C(O)C(F)(F)F, the “Percent Effect” value was 7.701%.
For CC(=O)N1CCO[C@@H]2CN(S(=O)(=O)C3CC3)C[C@@H]2C1, the “Percent Effect” value was 90.6%.
With O=C(NCc1ccccc1CN1CCCCC1)Nc1nncs1 the “Percent Effect” value was -2.637%.
With CCOC(=O)C1CCN(Cc2csc(C(C)(C)C)n2)CC1 the “Percent Effect” value was -1.919%.
In the case of CS(=O)(=O)N1CCCC(Cc2ccnc3ccncc23)CC1 (centres undefined), the “Percent Effect” value is reported as 72.88%.
For O=C1CCCCN1CCC(=O)N1CCCCC1c1ccc(F)cc1 (centres undefined), the “Percent Effect” value was -7.872%.
For COc1cc(CN2CCC(O)(c3ccc(C)cn3)CC2)cc(Cl)c1OC, the “Percent Effect” value was -12.14%.
For c1ccc2cc(OCCN3CCn4c(nnc4C4CC4)C3)ccc2c1, the “Percent Effect” value was 2.138%.
Cc1occc1C(=O)NCC(=O)N(C)CCCOc1ccccc1 was tested, and the “Percent Effect” value was 11.74%.
In the case of COCCN(C/C=C/c1ccccc1)Cc1ccccn1, the “Percent Effect” value is reported as -3.939%.
With O=C(CCc1ccccn1)N1CCCC(n2cncn2)C1 (centres undefined) the “Percent Effect” value was 108%.
In the case of Cc1nc(COC[C@@H]2CCC[C@@]23CNCCO3)cs1.Cl.Cl, the “Percent Effect” value is reported as -7.746%.
For Cc1cc2c(c(-c3cncc(C(=O)N4CCCC4)n3)c1)OC(CN)C2 (centres undefined), the “Percent Effect” value was 3.308%.
In the case of O=C(NCc1ccccn1)c1nnn(-c2ccc(Br)cc2)n1, the “Percent Effect” value is reported as 7.96%.
In the case of FC1(F)CCN(c2ccccc2)CC12CCN(c1ncccn1)C2 (centres undefined), the “Percent Effect” value is reported as 4.725%.
With CN1CCCC(N2CCN(c3cc(C(F)(F)F)ccn3)CC2)C1 (centres undefined) the “Percent Effect” value was -11.03%.
Cc1cc(NC(=O)CN2CCCC2c2noc(C(C)C)n2)n(C)n1 (centres undefined) was tested, and the “Percent Effect” value was -5.63%.
CCN(Cc1cccc2c1OCO2)C(=O)NCc1ccccn1 was tested, and the “Percent Effect” value was 102.4%.
With Cn1cc(CNc2ncnc3c2CCN(Cc2ccsc2)CC3)cn1 the “Percent Effect” value was 1.057%.
For COc1ccc(CN2C[C@@H]3COC[C@]3(CN(C)C)C2)cc1.O=C(O)C(F)(F)F.O=C(O)C(F)(F)F, the “Percent Effect” value was 3.897%.
In the case of CCCN(Cc1cnn(C)c1)S(=O)(=O)c1cccc(F)c1C#N, the “Percent Effect” value is reported as 103.9%.
For CCOC(C)c1nc(CN2CCC(C3OCCO3)CC2)cs1 (centres undefined), the “Percent Effect” value was -5.348%.
With Cc1noc(C(C)N2CCN(Cc3cccc(C#N)c3)CC2)n1 (centres undefined) the “Percent Effect” value was 7.153%.
O=C1CO[C@@H]2CN(C(=O)CCc3ccccc3)C[C@H]2N1 was tested, and the “Percent Effect” value was -22.36%.
With NC(=O)c1cncc(N2CCN(Cc3cccc4nsnc34)CC2)n1 the “Percent Effect” value was -24.77%.
In the case of N#Cc1cccc(N2CCC(CO)(CCOc3ccccc3)CC2)n1, the “Percent Effect” value is reported as -8.445%.
CCn1nc(C)cc1S(=O)(=O)N1CCC2(CCCN(C(C)C)C2=O)C1 (centres undefined) was tested, and the “Percent Effect” value was -24.78%.
Cc1nc(CN2CCCC(NCC(=O)Nc3cccnc3)C2)no1 (centres undefined) was tested, and the “Percent Effect” value was -1.962%.
With CN1CCC(N2CCC(C(=O)N(C)C)CC2)CC1.O=C(O)C(F)(F)F.O=C(O)C(F)(F)F the “Percent Effect” value was 107.5%.
Cc1ccc2c(c1)nc1n2[C@@H](CNC(=O)c2ccccn2)COC1 was tested, and the “Percent Effect” value was 6.729%.
CCOC(=O)[C@H]1[C@@H](O)C(=O)N(C)C12CCN(C(=O)CC1CCCC1)CC2 was tested, and the “Percent Effect” value was 108.5%.
With Cc1nnc(CN(Cc2ccccc2Cl)C2CCCC2)o1 the “Percent Effect” value was -12.06%.
For N#CC1(NC(=O)CN2CCc3c(ncn3C3CC3)C2)CCCC1, the “Percent Effect” value was -4.395%.
C1CC(N2C[C@@H]3COC[C@]3(COCC3CCOCC3)C2)C1.O=C(O)C(F)(F)F was tested, and the “Percent Effect” value was 101.5%.
In the case of COc1cccc(OC)c1CNC(Cc1ccsc1)c1ccc(C)cn1 (centres undefined), the “Percent Effect” value is reported as 169.8%.
In the case of Cn1ccnc1CN1C[C@H](N2CCOCC2)[C@@H]2OCCC[C@@H]21.O=C(O)C(F)(F)F.O=C(O)C(F)(F)F.O=C(O)C(F)(F)F, the “Percent Effect” value is reported as -9.409%.
In the case of O=C(O)C(F)(F)F.O=S(=O)(c1cccs1)N1CC[C@H]2[C@H]1CCN2c1ncccn1, the “Percent Effect” value is reported as -7.709%.
For CSc1ccc(S(=O)(=O)N2CCCCC2CCNC(C)=O)cc1 (centres undefined), the “Percent Effect” value was -2.003%.
In the case of CCN1CC[C@@]2(C(=O)N3CCOCC3)CCN(S(=O)(=O)CC)CC[C@@H]12.O=C(O)C(F)(F)F, the “Percent Effect” value is reported as -35.9%.
For CCC(O)CN1CCN(C(=O)c2ccnc(N(C)C)c2)CC1 (centres undefined), the “Percent Effect” value was -16.43%.
CCS(=O)(=O)N1CCC2(CC1)CCn1c(-c3cnn(C)c3)cnc12.O=C(O)C(F)(F)F was tested, and the “Percent Effect” value was 2.009%.
For CNC(=O)CS(=O)(=O)C1CCN(S(=O)(=O)C2CC2)CC1, the “Percent Effect” value was -8.784%.
With Cc1cc(N2CCC(Cc3ncccn3)C2)ncn1 (centres undefined) the “Percent Effect” value was 90.07%.
For CCS(=O)(=O)N1CC[C@@H]2[C@H](CC1)N(Cc1cccc(C)n1)CCS2(=O)=O.O=C(O)C(F)(F)F, the “Percent Effect” value was -2.049%.
O=C(COC1CCCC1)N1CC[C@H]2OCC[C@@]2(COCC2CC2)C1 was tested, and the “Percent Effect” value was 5.898%.
For CNc1ccc(CC2CCCN(C(=O)c3scnc3C)C2)nn1 (centres undefined), the “Percent Effect” value was 109.5%.
O=C(NCCNC(=O)C1CCN(c2ncccn2)CC1)c1ccoc1 was tested, and the “Percent Effect” value was -1.676%.
CN(C)c1nccc(C2CCN(C3CCCCC3O)CC2)n1 (centres undefined) was tested, and the “Percent Effect” value was 139.6%.
In the case of Cc1cnn(C2CN(CC(=O)NCC3(c4ccccc4)CCC3)C2)c1, the “Percent Effect” value is reported as -4.16%.
In the case of Cc1cccc(CN2CCC3(CC2)NC(=O)CC3c2ccccc2)n1.O=C(O)C(F)(F)F (centres undefined), the “Percent Effect” value is reported as 109.2%.
In the case of Cn1cc(CN2CCCC(Cn3cc(CCCO)nn3)C2)cn1 (centres undefined), the “Percent Effect” value is reported as -7.109%.
With CCN(Cc1ccco1)C(=O)NCc1nnc2n1CCCCC2 the “Percent Effect” value was 0.3449%.
With Cc1nc([C@@H]2C[C@H]3CN(Cc4scnc4C)C[C@H]3O2)no1 the “Percent Effect” value was -8.778%.
For CN(C)C(=O)CO[C@H]1CO[C@@]2(CCN(S(C)(=O)=O)C2)C1, the “Percent Effect” value was -10.41%.
In the case of CS(=O)(=O)Cc1ccc(NC(=O)c2cccnc2)cc1F, the “Percent Effect” value is reported as 11.8%.
For Cl.O=C(CCC1CCCC1)NCCn1nc(C2CCNC2)c2nccnc21 (centres undefined), the “Percent Effect” value was -7.206%.
CCN(CCCNc1ncnc2cc(F)c(F)cc12)S(C)(=O)=O was tested, and the “Percent Effect” value was -17.06%.
For O=C(O)C(F)(F)F.O=C(O)C(F)(F)F.O=C(O)C(F)(F)F.O=C(O)c1cc2c(nc1-c1ccncc1)CCN(C1CCOC1)CC2 (centres undefined), the “Percent Effect” value was -8.005%.
O=C(O)C(F)(F)F.O=C1CO[C@@H]2CN(C3CCOCC3)C[C@H]2N1Cc1cccc(F)c1 was tested, and the “Percent Effect” value was 2.353%.
For CCn1ncnc1CN(C/C=C/c1ccccc1)CCOC, the “Percent Effect” value was 8.107%.
CC(C)CS(=O)(=O)N1C[C@H]2C[C@H](C(=O)N3CCOCC3)[C@@H](C1)O2 was tested, and the “Percent Effect” value was 113.5%.
For CN(CC1CCCC1)C(=O)c1cn(C)nc1-c1cccnc1, the “Percent Effect” value was -17.59%.
With CCn1cnnc1CCNC(=O)C1COc2ccc(OC)cc2C1 (centres undefined) the “Percent Effect” value was 0.6591%.
CCn1ccc(CN(C)C(=O)CSc2nnc(N)s2)n1 was tested, and the “Percent Effect” value was 5.02%.
For CC(C)NC(=O)c1ccc2c(c1)C(c1nc[nH]n1)CN2C (centres undefined), the “Percent Effect” value was -2.409%.
In the case of O=C(c1cc(=O)[nH][nH]1)N1CCCC2(CCC(=O)N(C3CCCC3)C2)C1 (centres undefined), the “Percent Effect” value is reported as -4.852%.
With COC1COC2(CCN(CC3CCOCC3)CC2)C1.O=C(O)C(F)(F)F (centres undefined) the “Percent Effect” value was 105.7%.
With COc1ccc(C(=O)N2CCC(Oc3ccccc3C)(C(=O)O)CC2)o1 the “Percent Effect” value was -4.68%.
For CC(C)NC(=O)N1CCC2(CC1)Cc1ccccc1CN(C)C2=O, the “Percent Effect” value was 105%.
In the case of Cc1ccc(NC(=O)c2ccc(N3CCCCC3)nn2)c(Cl)c1, the “Percent Effect” value is reported as -6.125%.
With Cc1cc(NC(=O)NCC(c2ccsc2)N(C)C)n(C)n1 (centres undefined) the “Percent Effect” value was -2.678%.
CCN(Cc1nccn1C)C(=O)c1ccc(NCCc2c[nH]cn2)nc1 was tested, and the “Percent Effect” value was -4.233%.
With Cc1ncc2c(n1)CCCC2NC(=O)c1ccccc1C(=O)O (centres undefined) the “Percent Effect” value was 116.6%.
In the case of C[C@@H]1CN(CC(C)(C)N2CCCCC2)C[C@@]1(O)C1CC1, the “Percent Effect” value is reported as 17.38%.
O=C(NC[C@H]1OC[C@@H](NC2CCOCC2)[C@@H]1O)C1CCCC1 was tested, and the “Percent Effect” value was -16.92%.
In the case of O=C1CCc2cc(S(=O)(=O)NCc3cc4n(n3)CCCNC4)ccc2N1, the “Percent Effect” value is reported as -2.764%.
With CC(=O)N(Cc1noc(C)n1)C1CCN(Cc2ccccn2)C1 (centres undefined) the “Percent Effect” value was 104.4%.
COc1cccc(CN2CCN(c3cccc(C(C)C)n3)CC2)c1F was tested, and the “Percent Effect” value was 77.06%.
In the case of O=c1n(Cc2ccc(F)cc2)nc2ncccn12, the “Percent Effect” value is reported as 93%.
With C[C@@H]1CN(C(=O)CCCN2CCOCC2)CC[C@@]1(O)C1CCC1 the “Percent Effect” value was -2.629%.
In the case of O=C(NCc1cccnc1)Nc1ccn(CC(F)F)n1, the “Percent Effect” value is reported as -3.627%.
O=c1n(Cc2cccc(F)c2)nc2ncccn12 was tested, and the “Percent Effect” value was 124.9%.
In the case of Cc1nnc(N2CC[C@@H](OCC3CC3)[C@@H](Cc3ccccc3)C2)s1.O=C(O)C(F)(F)F, the “Percent Effect” value is reported as 4.615%.
